# Screening results (PubChem)
# Sampled rows, rich in hits. Any-hit rate of the full collection: about 3.6%.
# D1 PAM – Potentiators of Human D1 Dopamine Receptor: qHTS. 360,000 tested, 0.036% active. potentiation, % at 10 µM. HEK293 TREx D1 cells, calcium flux, dopamine EC20 potentiation. D(1A) dopamine receptor (Homo sapiens), P21728; in the data active means potentiation above about 30%; further: 0% is about no effect
# D1 antag – Antagonist of Human D 1 Dopamine Receptor: qHTS; HEK293 TREx D1 cells, calcium flux, dopamine EC80; stronger effect = lower value; D(1A) dopamine receptor (Homo sapiens), P21728; activity change, negative = inhibition, % at 10 µM; AID 504652, 2011; 360,000 tested, 3.2% active; in the data active means activity change below about -30%; further: on the % scale 0 is the no-effect control and ±100 the full control effect
#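 Inducible Hek293 Trex D1 cells (tetracycline, overnight, 30 C). Calcium dye 30–90 min RT. Antagonist mode: EC80 dopamine added after 180 s compound read.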
# D1 agonist – Allosteric Agonists of the Human D1 Dopamine Receptor: qHTS; D(1A) dopamine receptor (Homo sapiens), P21728; HEK293 T-REx D1 cells, calcium flux, agonist mode; activation, % at 2 µM; 360,000 tested, 1% active; in the data active means activation above about 30%; further: 0% is about no effect
#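 Tetracycline-induced HEK293 TREx D1 cells, force-coupled to calcium signalling, were dye-loaded with a no-wash calcium kit. Compound was pin-added after a 10 s baseline. Fluorescence was read kinetically at 1 cycle/s for 180 s, with calcium rises flagged as agonism.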
# LDHA block – qHTS assay for inhibitors of human lactate dehydrogenase. purified LDHA, NADH/diaphorase-resazurin fluorescence; stronger effect = lower value. activity change, % (values are at about 110 or 230 µM). 480,000 tested, 0.15% active; in the data active means activity change below about -30%; inconclusive means mostly about -25% to -30%;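 further: plate controls were DMSO wells for no effect and wells without enzyme for full effect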
#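 LDH5 2 nM; NADH 0.06 mM, pyruvate 0.2 mM; 200 mM Tris pH 7.4, EDTA, Tween-20; 5 min RT. Detection: diaphorase 0.133 mg/mL + resazurin 37 µM, fluorescence ex540/em590 at 0 and 20 min; normalized to enzyme-free and DMSO wells.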
# TRHR enhancer-1 – qHTS for Small Molecule Agonists and Allosteric Enhancers of Human TRH Receptor: Primary Screen for Enhancers. 360,000 tested, 0.66% active. enhancement, % at 2 µM. AID 493056, 2011. TRHR cells, fluo-8 calcium fluorescence, EC20 TRH enhancement. Thyrotropin-releasing hormone receptor (Homo sapiens), P34981; in the data active means enhancement above about 30%; further: 0% is about no effect
# Target sequence (P34981 whole entry, looked up): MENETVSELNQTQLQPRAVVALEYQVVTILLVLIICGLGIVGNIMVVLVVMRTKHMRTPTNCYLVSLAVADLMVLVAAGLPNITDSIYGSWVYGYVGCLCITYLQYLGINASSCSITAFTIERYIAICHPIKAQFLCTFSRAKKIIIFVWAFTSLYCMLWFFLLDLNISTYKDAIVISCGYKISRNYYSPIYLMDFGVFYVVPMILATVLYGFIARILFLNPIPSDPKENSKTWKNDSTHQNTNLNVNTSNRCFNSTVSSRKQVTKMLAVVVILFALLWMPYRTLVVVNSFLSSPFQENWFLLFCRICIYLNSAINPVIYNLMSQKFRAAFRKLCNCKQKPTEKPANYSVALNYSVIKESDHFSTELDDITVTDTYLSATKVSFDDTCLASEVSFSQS
#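 TRHR-expressing cells loaded with fluo-8 calcium dye were read kinetically (ex 480/em 530) during compound addition, then stimulated with an EC20 of TRH (10 nM final). Enhancement of the Gq-mediated intracellular calcium response was scored.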
# TRHR agonist-1 – qHTS for Small Molecule Agonists and Allosteric Enhancers of Human TRH Receptor: Primary Screen for Agonists; Thyrotropin-releasing hormone receptor (Homo sapiens), P34981; TRHR cells, calcium flux fluo-8, FDSS agonist mode; activation, % at 2 µM; 360,000 tested, 0.18% active; AID 493084, 2011; in the data active means activation above about 30%; further: 0% is about no effect
#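 In this calcium-flux screen, cells bearing human TRHR are dye-loaded with fluo-8, baselined for 10 cycles, then exposed to library compounds; positive kinetic calcium responses during the agonist phase mark hits, with TRH as control.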
# TRHR enhancer-2 – qHTS for Small Molecule Agonists and Allosteric Enhancers of Human TRH Receptor: Confirmation Screen for Enhancers | shares compounds with TRHR enhancer-1 | TRH receptor cell assay, enhancer confirmation qHTS | activity change, negative = inhibition, % at 46.1 µM | 970 tested, under 10 active | AID 493076, 2011;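 further: compound effect scored on response to added TRH at EC20 of 10 nM; 0% is about no effect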
# TRHR agonist-2 – qHTS for Small Molecule Agonists and Allosteric Enhancers of Human TRH Receptor: Confirmation Screen for Agonists. TRHR-expressing cells, agonist activation read-out. AID 493078, 2011. shares compounds with TRHR enhancer-1. Potency, µM (highest dose often 46.1 µM), without a hit: at the top dose activation, most hits filed as activators. 970 tested, 8% active; further: potency means the concentration at half of the fitted maximal effect; 0% is about no effect; nearly all actives have a fitted effect of over 75% in size
# Starred values were filed as active, the others as inactive; ? = inconclusive; / = no result shown. Unless noted, the call rests on the fitted dose curve; in most records, active means well fitted curve in the direction sought with a large enough effect; inconclusive means small, poorly fitted or top-dose-only effect, or another doubt; inactive means no such curve, though single readings can be large; an effect the other way counts as inactive or inconclusive.
SMILES,D1 PAM,D1 antag,D1 agonist,LDHA block,TRHR enhancer-1,TRHR agonist-1,TRHR enhancer-2,TRHR agonist-2
CCn1c(CSc2nccn2C)nc2cc(C(=O)O)ccc21,3,7,6,7,-4,-1,/,/
O=C(/C=C/c1cn(CC(O)CN2CCCCC2)c2ccccc12)c1cccs1 (stereo not drawn),-7,0,46*,-3,7,36*,5,?
O=C(O)CCCC(=O)N1N=C(c2ccccc2)CC1c1ccc2nccnc2c1 (stereo not drawn),-1,6,3,-8,46*,0,1,0%
CC(=O)NS(=O)(=O)c1ccc(NC(=O)c2ccc(Cl)cc2[N+](=O)[O-])cc1,-1,-7,2,-5,50*,0,-6,5%
O=C(COc1ncnc2ccccc12)NCCc1ccccc1,-10,-44*,2,-3,58*,0,-2,-1%
CCC1CCCCN1CCCNC(=O)c1cn(CC)c2ccc(S(=O)(=O)N3CCc4ccccc4C3)cc2c1=O (stereo not drawn),-1,-8,0,-2,51*,0,1,5%
CCN(CC)CCN(C(=O)c1ccc2c(c1)CCCC2)c1nc2c(C)cccc2s1,-1,22,4,4,1,38*,-8,0%
CCOC(=O)c1ccc(NC(=O)C(C)Sc2nc(=O)cc(N)n2CCc2ccccc2)cc1 (stereo not drawn),-4,-2,-1,-6,9,-2,/,/
CN(Cc1ccccc1)c1nc2c(c(=O)n(C)c(=O)n2C)n1CC(O)COc1ccccc1 (stereo not drawn),/,/,/,1,/,/,/,/
CCOc1ccc(Nc2ccc(N3C(=O)CCC3=O)cc2[N+](=O)[O-])cc1,1,6,0,-3,48*,0,-10,5%
CC1=NN(c2ccccc2)C(=O)/C1=C/c1cccs1,9,0,0,8,-10,28,-13,1%
CCCn1c(SCC(=O)N2CCCCC2)nnc1-c1ccco1,-2,15,2,-7,49*,0,4,-1%
O=C(CN(Cc1ccccc1Cl)C(=O)c1csnn1)NCc1ccc2c(c1)OCO2,-7,-7,-1,3,51*,0,-11,4%
O=C(Cc1ccccc1)N1CCNCC1,0,-7,6,-2,55*,0,-6,1%
Cc1c(C)c2cc3c(C)coc3cc2oc1=O,-4,-20,2,-4,41*,0,-8,-1%
O=C(CNC(=O)c1ccco1)Nc1ccc(OC(F)F)cc1,-6,6,3,0,50*,0,-4,-1%
CC(C)c1ccc(C(=O)NCCC2=CCCCC2)cc1,/,/,/,1,/,/,/,/
O=C(Cc1nc2ccccc2[nH]c1=O)c1ccccc1,-4,-7,52*,-8,1,31*,-4,?
CNC(=O)C1CC(=O)N(CCc2ccc(OC)cc2)C(=Nc2ccc(OC)cc2)S1 (stereo not drawn),-13,-3,0,-4,0,0,/,/
COC(=O)C1=C(C)N(Cc2ccccc2)C(=NCCc2c[nH]c3ccccc23)N[C@H]1c1cccc(C(F)(F)F)c1,-4,6,12,0,2,1,/,/
CCCSc1nc2c(c(=O)[nH]c(=O)n2C)n1CC(O)COc1ccccc1C (stereo not drawn),/,/,/,1,/,/,/,/
CCCn1c(SCC(=O)N2CCCCC2)nnc1C(C)C,-2,7,4,-8,-5,32*,-4,1%
COc1ccc(CN2CCC(C(=O)Nc3ccc(Oc4ccccc4)nc3)CC2)cc1F,-9,-24,31*,-4,72*,2,-2,?
CCOC(=O)c1c(NC(=O)Cn2c(C)nc3ccccc32)sc2c1CCC2,-4,3,6,-2,60*,-1,-5,6%
O=c1oc2ccc(Br)cc2cc1-c1ccccc1,/,/,/,-1,/,/,/,/
COC(=O)Cn1c2nc3ccccc3nc2c2cccc(C)c21,-9,17,0,-5,2,0,/,/
COc1ccc(NC(=O)c2ccc3c(=O)n4c(nc3c2)CCCCC4)cc1,-2,-4,0,-7,76*,0,-4,-1%
Nc1ncnc(Nc2ccc(F)c(Cl)c2)n1,1,-12,1,-7,45*,0,-2,2%
c1cc2c(cc1-c1csc(NC3CC3)n1)OCCCO2,/,/,/,-7,/,/,/,/
CC(C)Nc1ncnc2c1cnn2-c1ccc(Cl)cc1,-8,-21,0,-2,55*,2,-6,1%
